# Most compounds without a hit are left out; they make up all but 3% or so of the library.
# SENP6 inh: inhibitors of human SENP6 protease | Q9GZR1 | Recombinant SENP6 catalytic domain, aminoluciferin luminescence | inhibition, % at 10 µM | 330,000 compounds, 1.8% hits | AID 2599;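 active = inhibition above about 50% at the single tested dose, limit read from the data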;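 also: plate controls were DMSO wells with enzyme for no effect and DMSO wells lacking enzyme for full effect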
# TRAIL sens C8: caspase-8 TRAIL sensitization | inhibition (viability loss, TRAIL sensitization), % at 10 µM | NB7+C8 cells + TRAIL, ATPlite viability luminescence | 360,000 compounds, 1% hits;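 active = compounds causing at least 50% loss of cell viability in the single-dose screen, relative to plate controls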
# SENP8 block-1: SENP8 protease inhibition; Q96LD8; purified SENP8, Z-RLRGG-aminoluciferin cleavage, luminescence; inhibition, % at 10 µM; 330,000 compounds, 1.2% hits; AID 2540; in the data active = inhibition above about 50%
# Target sequence (Q96LD8 whole entry, looked up): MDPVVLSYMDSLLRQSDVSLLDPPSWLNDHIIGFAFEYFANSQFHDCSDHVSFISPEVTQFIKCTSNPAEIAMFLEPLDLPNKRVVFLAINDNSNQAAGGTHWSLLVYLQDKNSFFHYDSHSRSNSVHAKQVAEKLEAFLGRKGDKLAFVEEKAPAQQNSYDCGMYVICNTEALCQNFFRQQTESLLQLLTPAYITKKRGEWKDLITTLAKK
# SENP7 block: SENP7 protease inhibition; Q9BQF6; recombinant SENP7, Z-RLRGG-aminoluciferin luminescence, 40 min; inhibition, % at 5 µM; 330,000 compounds, 1.5% hits; AID 434973;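 active = inhibition above about 50% at the single test dose, limit read from the data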;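 also: plate controls were DMSO with enzyme for no effect and no enzyme buffer wells for full effect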
# Target sequence (Q9BQF6 706-1050 limits assumed): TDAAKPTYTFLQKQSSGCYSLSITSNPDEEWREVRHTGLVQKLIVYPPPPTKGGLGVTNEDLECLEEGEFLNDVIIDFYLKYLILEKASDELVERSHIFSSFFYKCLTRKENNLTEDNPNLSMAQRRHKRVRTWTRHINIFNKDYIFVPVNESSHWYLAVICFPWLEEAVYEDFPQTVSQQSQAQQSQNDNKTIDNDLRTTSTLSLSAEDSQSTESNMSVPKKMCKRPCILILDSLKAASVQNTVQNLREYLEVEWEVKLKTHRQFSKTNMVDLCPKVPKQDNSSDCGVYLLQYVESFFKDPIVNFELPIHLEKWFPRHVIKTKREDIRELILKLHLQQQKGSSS
# SENP8 block-2: blocks human SENP8 cleavage of Nedd8 substrate | 360,000 compounds, 0.64% hits | recombinant SENP8, Nedd8 substrate fluorescence | AID 602440 | Q96LD8 | inhibition, % at 20 µM; in the data active = inhibition mostly above about 40%, no sharp cut-off; inactive = mostly below about 27%
# PPC-1+TRAIL kill: compounds killing PPC-1 cancer cells with TRAIL present (potentiator screen, no TRAIL-free arm); AID 1443; 220,000 compounds, 0.41% hits; PPC-1 cells + TRAIL, ATPLite viability luminescence; cell killing (% activity), % at 4 µM or 5 µM;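 active = cell killing above 50% in the first pass at 4 µM, then a duplicate retest at 5 µM averaging 50% or more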;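 also: plate controls were cells with TRAIL plus DMSO for no effect and medium-only wells lacking cells for full effect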
# * marks the source's active call; other numbers are inactive results; i = inactive; . = no result given.
SMILES,SENP6 inh,TRAIL sens C8,SENP8 block-1,SENP7 block,SENP8 block-2,PPC-1+TRAIL kill
COc1cc(/C=C2/S/C(=N/S(=O)(=O)Cc3ccccc3)NC2=O)c([N+](=O)[O-])cc1OC,9,-4,2,6,42*,6
Cc1nn(-c2ccccc2)c(C)c1/C=N/NC(=O)c1cc(C(C)(C)C)[nH]n1,7,52*,17,-1,26,24
COc1ccc(CCNC(=O)CCCn2c(=S)[nH]c3ccsc3c2=O)cc1OC,.,-3,.,.,14,.
Cc1ccccc1Nc1nc(-c2sc(NC(=O)c3cccc(Cl)c3)nc2C)cs1,77*,.,60*,16,.,8
Cc1cc(Cl)n2ncc(-c3ccccc3)c2n1,-3,91*,-8,1,-33,22
O=c1cc(-c2ccc(O)cc2)oc2c(O)c(O)c(O)c(O)c12,44,12,24,11,71*,2
O=C(NNC1=NS(=O)(=O)c2ccccc21)c1ccc([N+](=O)[O-])cc1,-18,61*,-12,-20,22,.
Cc1ccccc1NC(=O)NC1(C(=O)NCc2ccco2)CCCCC1,-6,-14,3,-5,-7,.
Cc1cc(C(=O)Nc2nc3ccc(Cl)cc3s2)nn1C,-7,24,-4,48,-8,11
CC[n+]1ccc2cc(OC)c(OC)cc2c1Cc1ccc(OC)c(OC)c1,-6,-2,-12,-5,38,-7
CCCCCCN1C[C@H](O)[C@@H](n2cc(C3CC3)nn2)C[C@@H]1c1ccccc1,.,8,.,.,0,.
CCOc1ccc(N=Cc2ccc([N+](=O)[O-])cc2)c(O)c1,.,20,.,.,41*,.
C=CCNc1nc(NCc2ccc(NC(C)=O)cc2)c2sc(-c3ccccc3)cc2n1,.,64*,.,.,-317,.
Cc1cccc(CSc2ccc(-c3ccco3)nn2)c1,52*,6,11,-4,3,4
N/C(=N\OC(=O)CCC1CCCC1)c1ccc([N+](=O)[O-])cc1,-7,-6,-9,-10,11,21
CCN(CC(=O)Nc1cc(Cl)ccc1C)C(=O)c1ccc2c(=O)n3c(nc2c1)CCC3,-8,6,-11,-8,-51,.
COCCNc1cc(C)nc2cc(-c3ccc(C)cc3)nn12,-6,10,-4,-1,-411,14
COc1ccc2[nH]cc(C(=O)CCl)c2c1,-7,75*,-7,-1,0,22
O=C(OCCN1CCOCC1)c1ccc(Cl)cc1Cl,6,4,4,1,25,.
CCOc1ccc(C(CN2CCOCC2)C(C)=O)cc1OC (centres undefined),.,15,.,.,14,.
Cc1ccc(NC(=O)Cn2c(O)c(N=NC(=O)c3cc4ccccc4cc3O)c3ccccc32)cc1,.,70*,.,.,20,5
CCC(C)c1ccc2oc(-c3ccc(NC(=O)Cn4cnc5c(=O)n(C)c(=O)n(C)c54)cc3)nc2c1 (centres undefined),-17,80*,-14,-12,-278,15
Cc1nc(NCCOc2ccccc2)sc1C(=O)Nc1ccccc1,76*,-21,63*,84*,3,-2
CCc1nnc(NC(=O)CSc2ccc(-c3nc4ccc(C)cc4[nH]3)cn2)s1,3,54*,-8,11,-251,24
C/C=C/c1ccc(OCCCNC2CCCC2)c(OC)c1,-25,54*,-12,-9,18,34
SMILES,SENP6 inh,TRAIL sens C8,SENP8 block-1,SENP7 block,SENP8 block-2,PPC-1+TRAIL kill
C/C(=N\NC(=O)c1cc(Cl)ccc1O)c1ccc(Br)s1,79*,36,74*,49,-168,20
Cc1ccc(C2=NS(=O)(=O)N(C)C(C(=O)NCc3ccccn3)=C2)cc1,-2,-21,1,-1,-59,.
O=[N+]([O-])c1cccc(-c2noc(-c3cccs3)n2)c1,56*,5,34,75*,17,10
COc1cc(OC)cc(C(=O)/C=C2\Sc3ccccc3N2C)c1,18,2,-14,3,-73,8
O=C(NCc1ccccc1)C(=O)Nc1cccc(C(=O)O)c1,93*,6,84*,93*,23,4
O=C(Nc1nc2ccccc2n1CCN1CCCCC1)C1CCCCC1,4,55*,4,-1,18,6
CCCCCCN1CC(=O)N2Cc3[nH]c4ccccc4c3C[C@H]2C1=O,-14,4,4,7,8,.
COc1ccc(C(=O)CSC(=S)N2CCCCC2)cc1,.,6,.,.,5,.
CC(C)Cc1nnc(NC(=O)c2ccc(N3CCCC3=O)cc2)s1,-6,-7,-2,2,-85,.
CCOC(=O)c1cc2c(=Cc3ccc(N(C)C)cc3)c3ccccc3n2[n+]1C,.,53*,.,.,91*,.
Cc1ccc(NC(=O)CN(C)C(=O)C(C)OC(=O)c2ccccc2NCCO)cc1 (centres undefined),-4,-5,-8,-7,i,.
CCC(=O)N[C@@H]1C=C[C@@H](CC(=O)NCc2ccccc2F)O[C@@H]1CO,.,-16,.,.,18,.
CN(C)S(=O)(=O)c1ccc(N2CCN(S(=O)(=O)c3ccc(F)cc3)CC2)c(Cl)c1,4,53*,-7,4,12,28
Cc1cc(C2=NNC(=NC3CCCCC3)SC2)c(C)n1-c1c(C)n(C)n(-c2ccccc2)c1=O,-1,-6,-1,-2,15,9
Cc1ccc(-c2cc(C(=O)NCc3ccccn3)c3ccccc3n2)cc1C,-1,41,-5,-9,-179,28
CN(C)c1ccc(C=Nc2ccccc2)cc1,-11,-10,-6,-3,0,8
Cc1cc(NC(=O)COC(=O)CCS(=O)(=O)c2cc(Cl)ccc2Cl)no1,1,5,10,-6,23,.
Cc1cc2nc(-c3ccc(SCC(=O)Nc4ccc(S(=O)(=O)N5CCCC5)cc4)nc3)[nH]c2cc1C,2,72*,-3,8,-288,63*
CC1=C(C(=O)N(C(C)C)C(C)C)CC(CC(=O)NCc2ccco2)C(=O)N1Cc1ccccc1 (centres undefined),.,1,.,.,6,.
O=C1C(Cl)=C(NS(=O)(=O)c2ccc([N+](=O)[O-])cc2)C(=O)c2ccccc21,12,-3,11,16,53*,2
COc1ccc2ccccc2c1C1CC(=O)N2CN(C)CSC2=C1C#N (centres undefined),14,-3,4,-1,42*,2
CC(=O)Nc1ccc(-c2ccnc3c2CC(C)(C(=O)NCc2ccc(N4CCN(C)CC4)cc2)O3)cc1 (centres undefined),.,2,.,.,6,.

# Assay outcomes deposited in PubChem BioAssay by Sanford-Burnham Center for Chemical Genomics.
